bovine MsrA act: bovine MsrA enzyme activators, primary screen, biochemical, absorbance, HTS; 0.3% of 360,000 active; AID 602163, 2012; Methionine sulfoxide reductase A (Bos taurus); purified bovine MsrA, absorbance read-out; activation, % at 10.6 µM; in the data active means activation above about 7.5%;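 further: 0% = vehicle and 100% = reference activator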
PLC-gamma1 inh: PLC-gamma1 enzyme inhibitors, primary screen, biochemical, fluorescence, purified enzyme; 1-phosphatidylinositol 4,5-bisphosphate phosphodiesterase gamma-1 (Homo sapiens), P19174; fluorogenic substrate; inhibition, % at 12.2 µM; 0.84% of 370,000 active; AID 720700, 2013; in the data active means inhibition above about 9.5%
PLCb3 inh: human PLC-beta3 inhibitors, primary screen, biochemical, fluorescence; inhibition, % at 12.2 µM; 1-phosphatidylinositol 4,5-bisphosphate phosphodiesterase beta-3 (Homo sapiens), Q01970; 0.18% of 370,000 active; Purified PLC-beta3, fluorogenic substrate; in the data active means inhibition above about 11%;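 further: 0% = median of compound wells on plate and 100% = full blocker control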
MsrA inhibitor: bovine MsrA enzyme inhibitors, primary screen, biochemical, absorbance, HTS. 0.75% of 360,000 active. AID 651718, 2012. inhibition, % at 15.5 µM. purified bovine MsrA, absorbance read-out. Methionine sulfoxide reductase A (Bos taurus);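 further: 0% = vehicle wells with enzyme and 100% = reference inhibitor wells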
MsrA inh confirm: bovine MsrA inhibitors, retest, confirmation, biochemical, absorbance, HTS. shares compounds with MsrA inhibitor. purified bovine MsrA, absorbance read-out. inhibition, % at 15.5 µM. 41% of 2,300 active;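 further: coupled to thioredoxin reductase with NADPH and selenocystamine and DMSO as substrate; 0% = vehicle only and 100% = full effect of reference inhibitor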
Active calls of the source: *; i = inactive; x = no result given. This is a sample that favours compounds with a hit; in the whole collection about 1.9% have one here. Unless noted, no stated cut-off is given here; in the data, active means inhibition above about 4.5%; inactive means the rest.

SMILES	bovine MsrA act	PLC-gamma1 inh	PLCb3 inh	MsrA inhibitor	MsrA inh confirm
Cc1nc(Nc2ccncc2)c2oc3ccccc3c2n1	-9	-18	-27	5.4*	2
O=C1N/C(=N/O)S/C1=C\c1ccccc1-n1cccn1	-5	-32	-59	4.7*	3
Cn1cc(C(=O)N/N=C/C(Br)=C/c2ccccc2)ccc1=O	-7	-1	5	6.7*	5.7*
Cc1ccn2c(=O)c(NC(=O)COc3ccccc3)c(C)nc2c1	-8	-63	-75	4.9*	3
O=C(N/N=C/c1ccc2c(c1)OCO2)c1ccc(Br)o1	-4	-54	-78	7.5*	8.3*
O=C(N[C@@H](Cc1cccnc1)C(=O)N1CCC[C@H]1C(=O)NCc1ccccc1)c1ccc(Cl)c(Cl)c1	x	2	5	-1	x
CCOC(=O)CN(C(=O)CNC(=O)c1cccs1)C(C(=O)NC1CCCCC1)c1cccnc1 (stereo unspecified)	-10	7	2	-1	x
C[C@]12Cc3ccccc3C1CC1=N[C@@H](c3ccc(C(F)(F)F)cc3)O[C@@]13C[C@@H]2C(=O)N3Cc1ccncc1 (stereo partly specified)	x	-10	-7	0	x
CCn1cc(C(=O)N2CCN(c3ccc(C(C)=O)cc3)CC2)c2cc(OC)c(OC)cc2c1=O	-17	-10	-10	6.5*	4
COC(=O)C1=C(C)N(Cc2ccc(C(F)(F)F)cc2)C(=NCc2ccccc2C(F)(F)F)NC1c1ccc(F)cc1 (stereo unspecified)	x	-2	0	-2	x
Cc1cc2c(nc1C)CCCN2S(=O)(=O)c1cccs1	x	-4	-2	0	x
COc1ccc(/C=N/NC(=O)c2ccc3nc[nH]c3c2)c(OC)c1OC	-14	-5	-12	5.1*	2
C/C(N)=C(/C#N)C(=O)CSc1nn(-c2ccc(Cl)cc2)c(=S)s1	-5	3	5	21*	14*
COC(=O)C[C@H]1C[C@H]2c3cc(NC(=O)Cc4ccncc4)ccc3O[C@H]2[C@@H](CO)O1	4	0	1	-1	x
COC(=O)c1ccccc1NC(=S)NC(=O)C1CC1	-2	2	2	12*	11*
O=C(Cc1nc2ccccc2[nH]1)c1ccc(Cl)cc1	-2	-55	-91	0	x
C=CCNC(=O)c1ccccc1NC(=O)c1ccccc1SC	-10	0	-3	0	x
CCCCNC(=S)N(C)/N=C/c1ccc(OCC(=O)Nc2ccc(OC)cc2)c(OC)c1	-11	0	0	6.5*	3
COc1ccccc1NS(=O)(=O)c1ccc(N/N=C/c2ccccc2OCC(=O)O)c([N+](=O)[O-])c1	-4	7	-3	5.4*	3
COc1ccc(S(=O)(=O)c2c(C)c(NS(=O)(=O)c3ccccc3)cc(C)c2O)cc1	-9	1	-1	1	x
C[C@@H]1[C@@H](O)C[C@@]2(C[C@H](O)c3cc(Cl)ccc3O2)O[C@H]1c1ccccc1Cl	x	0	-3	x	x
N#CC(c1c(Cl)cccc1N1CCCCC1)N1CCCCC1 (stereo unspecified)	x	0	3	0	x
O=c1ccn2c(n1)OC1CC2OC1COC(c1ccccc1)(c1ccccc1)c1ccccc1 (stereo unspecified)	x	2	2	0	x
O=C(NS(=O)(=O)c1cccc(F)c1)[C@H]1O[C@@H](n2ccc(=O)[nH]c2=O)[C@H](O)[C@@H]1O	x	4	4	-1	x
Cc1ccc(-n2c(COc3ccccc3)nnc2SCC(=O)Nc2ccc3c(c2)OCO3)cc1	x	3	0	x	x
COc1ccc(-n2c(SCC(=O)N3CCCC3)nnc2-c2ccncc2)cc1	x	-2	2	x	x
CN1CCCN(S(=O)(=O)c2ccc3c(c2)CCC(=O)N3)CC1	x	0	0	x	x
Cc1ccc(NC(=O)CN2C(=O)NC(C)(C3CC3)C2=O)c([N+](=O)[O-])c1 (stereo unspecified)	-4	2	-1	9.4*	6.0*
Cc1ccc(NC(=O)C2CCCO2)cc1[N+](=O)[O-] (stereo unspecified)	-4	4	-11	39*	8.4*
